Data reported in PubChem BioAssay (NCI).
Compounds without any hit were thinned out: in the full panel of roughly 83,000, 20% have a hit.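 The test compound was applied at a single concentration to cells in 96-well plates for 48 hours, and percent growth was recorded.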 Active and inactive are the calls of the source. How the source made its calls: active means growth percent below 10; inactive means the rest.

How the values were obtained:
Test in all cases: NCI-60 one-dose screen, 48 h (100 = growth as untreated, 0 = no growth, -100 = all killed)
Details in all cases: 10 µM unless noted
HCT-15 colon = tested on: HCT-15 colon
HT29 colon = tested on: HT29 colon
SNB-75 CNS = tested on: SNB-75 CNS
SNB-19 CNS = tested on: SNB-19 CNS
U251 CNS = tested on: U251 CNS
PC-3 prostate = tested on: PC-3 prostate
SK-MEL-5 melanoma = tested on: SK-MEL-5 melanoma
UACC-62 melanoma = tested on: UACC-62 melanoma
LOX IMVI melanoma = tested on: LOX IMVI melanoma
SK-MEL-28 melanoma = tested on: SK-MEL-28 melanoma
SK-MEL-2 melanoma = tested on: SK-MEL-2 melanoma
EKVX NSCLC = tested on: EKVX NSCLC
SN12C renal = tested on: SN12C renal
UO-31 renal = tested on: UO-31 renal
TK-10 renal = tested on: TK-10 renal
ACHN renal = tested on: ACHN renal
CAKI-1 renal = tested on: CAKI-1 renal
A498 renal = tested on: A498 renal
CCRF-CEM leukemia = tested on: CCRF-CEM leukemia
MOLT-4 leukemia = tested on: MOLT-4 leukemia

Measured: growth

COc1cc(/C=N/NC(=O)c2cn(C3CC3)c3c(OC)c(N4CC5CCCNC5C4)c(F)cc3c2=O)ccc1O (stereo not given)
inactive: HCT-15 colon 32% | SNB-75 CNS 106% | SNB-19 CNS 26.2% | PC-3 prostate 45.1% | SK-MEL-5 melanoma 95.4% | UACC-62 melanoma 91.5% | SK-MEL-28 melanoma 94.4% | SK-MEL-2 melanoma 113% | EKVX NSCLC 24.9% | SN12C renal 23.8% | UO-31 renal 81.1% | TK-10 renal 119% | ACHN renal 35.3% | CAKI-1 renal 82.9% | A498 renal 99.4%
active: HT29 colon -0.257% | U251 CNS -67% | LOX IMVI melanoma -83.5% | CCRF-CEM leukemia 2.53% | MOLT-4 leukemia 2.34%

O=C(CSc1nnc(-c2ccc3nc(-c4ccccc4)[nH]c3c2)o1)Nc1ccc(C(=O)/C=C/c2ccccc2)cc1
inactive: HCT-15 colon 110% | HT29 colon 108% | SNB-75 CNS 113% | SNB-19 CNS 99.9% | U251 CNS 98.2% | PC-3 prostate 106% | SK-MEL-5 melanoma 98.3% | UACC-62 melanoma 97.1% | LOX IMVI melanoma 97.3% | SK-MEL-28 melanoma 103% | SK-MEL-2 melanoma 103% | EKVX NSCLC 106% | SN12C renal 98% | UO-31 renal 87.4% | TK-10 renal 110% | ACHN renal 102% | CAKI-1 renal 103% | A498 renal 95.9% | CCRF-CEM leukemia 107% | MOLT-4 leukemia 93.2%

Nc1ccccc1NC(=O)c1ccc(NC(=O)C/C=C/c2cccnc2)cn1
inactive: HCT-15 colon 21.4% | HT29 colon 12.9% | SNB-75 CNS 29.4% | SNB-19 CNS 33.1% | U251 CNS 15.6% | PC-3 prostate 31.6% | SK-MEL-2 melanoma 15.9% | EKVX NSCLC 52.9% | SN12C renal 25.2% | TK-10 renal 17.4% | ACHN renal 26.1% | CAKI-1 renal 29.2% | CCRF-CEM leukemia 15.8% | MOLT-4 leukemia 17.3%
active: SK-MEL-5 melanoma -75.9% | UACC-62 melanoma 0.71% | LOX IMVI melanoma 1.78% | SK-MEL-28 melanoma -34% | UO-31 renal 0.829% | A498 renal -35.3%

Cc1ccc2c(c1)Oc1nc(N)c(C#N)c(N)c1C2Sc1ccc(F)cc1 (stereo not given)
active: HCT-15 colon -77.9% | HT29 colon -38.6% | SNB-75 CNS -14.1% | SNB-19 CNS -98.2% | U251 CNS -95.9% | PC-3 prostate -96.8% | SK-MEL-5 melanoma -95.4% | UACC-62 melanoma -93.5% | LOX IMVI melanoma -93.1% | SK-MEL-28 melanoma -98.9% | SK-MEL-2 melanoma -75.2% | EKVX NSCLC -98.9% | SN12C renal -98.4% | UO-31 renal -98.2% | TK-10 renal -98.8% | ACHN renal -100% | CAKI-1 renal -99.8% | A498 renal -99.3% | CCRF-CEM leukemia -21.1% | MOLT-4 leukemia -16.6%

COc1ccccc1NCc1cccn1Cc1ccc(F)cc1
inactive: HCT-15 colon 98.3% | HT29 colon 102% | SNB-75 CNS 104% | SNB-19 CNS 96% | U251 CNS 98.8% | PC-3 prostate 97.3% | SK-MEL-5 melanoma 97.4% | UACC-62 melanoma 89.8% | LOX IMVI melanoma 97% | SK-MEL-28 melanoma 97.4% | SK-MEL-2 melanoma 106% | EKVX NSCLC 98% | SN12C renal 97.5% | UO-31 renal 75.6% | TK-10 renal 91.3% | ACHN renal 93.3% | CAKI-1 renal 94% | A498 renal 85.9% | CCRF-CEM leukemia 91.8% | MOLT-4 leukemia 94%

Cn1cc(-c2nc(N)nnc2-c2c[nH]c3ccc(Br)cc23)c2cc(Br)ccc21
inactive: HCT-15 colon 29.8% | HT29 colon 14.1% | SNB-75 CNS 55.8% | SNB-19 CNS 43.1% | U251 CNS 27.9% | PC-3 prostate 20.2% | SK-MEL-5 melanoma 42.9% | UACC-62 melanoma 27.4% | LOX IMVI melanoma 44% | SK-MEL-28 melanoma 60.1% | SK-MEL-2 melanoma 26.8% | EKVX NSCLC 65.1% | SN12C renal 44.7% | UO-31 renal 54.1% | TK-10 renal 98% | ACHN renal 52% | CAKI-1 renal 40.3% | A498 renal 18.3% | CCRF-CEM leukemia 11.8% | MOLT-4 leukemia 17.7%

CC[C@@H](CO)Nc1ccc2ncc(C#Cc3cncc(C(=O)Nc4ccc(CN5CCN(C)CC5)c(C(F)(F)F)c4)c3)n2n1
active: HCT-15 colon -33.4% | HT29 colon -51% | SNB-75 CNS -83.5% | SNB-19 CNS -20% | U251 CNS -87.8% | PC-3 prostate -21.1% | SK-MEL-5 melanoma -96.4% | UACC-62 melanoma -34.5% | LOX IMVI melanoma -95.3% | SK-MEL-28 melanoma -43.4% | SK-MEL-2 melanoma -93.2% | EKVX NSCLC -9.99% | SN12C renal -55.4% | UO-31 renal -85.9% | TK-10 renal -53.5% | ACHN renal -91.4% | CAKI-1 renal -82.8% | A498 renal -98.8% | CCRF-CEM leukemia 7.24% | MOLT-4 leukemia 3.44%

CC1(C)CC[C@]2(C(=O)N3CCOCC3)CC[C@]3(C)C(=CC[C@@H]4[C@@]5(C)C/C(=C/c6ccccn6)C(=O)C(C)(C)[C@@H]5CC[C@]43C)[C@@H]2C1
active: A498 renal -3.14%
inactive: HCT-15 colon 52.1% | HT29 colon 56.3% | SNB-75 CNS 34.1% | SNB-19 CNS 88% | U251 CNS 80.7% | PC-3 prostate 20.9% | SK-MEL-5 melanoma 69.3% | UACC-62 melanoma 64.8% | LOX IMVI melanoma 55.9% | SK-MEL-28 melanoma 86.1% | SK-MEL-2 melanoma 82.9% | EKVX NSCLC 56.1% | SN12C renal 67.7% | UO-31 renal 42% | TK-10 renal 70.2% | ACHN renal 76.9% | CAKI-1 renal 28.9% | CCRF-CEM leukemia 44.5% | MOLT-4 leukemia 25%

COc1ccc(N2CCN(C3=C(Cl)C(=O)C(C)=C(C)C3=O)CC2)cc1
inactive: HCT-15 colon 110% | HT29 colon 120% | SNB-75 CNS 107% | SNB-19 CNS 99.1% | U251 CNS 100% | PC-3 prostate 92.3% | SK-MEL-5 melanoma 97.6% | UACC-62 melanoma 88.5% | LOX IMVI melanoma 91.4% | SK-MEL-28 melanoma 118% | SK-MEL-2 melanoma 106% | EKVX NSCLC 116% | SN12C renal 99.3% | UO-31 renal 91.4% | TK-10 renal 123% | ACHN renal 104% | CAKI-1 renal 91.9% | A498 renal 108% | CCRF-CEM leukemia 26.1% | MOLT-4 leukemia 53.7%

O=C(/C=C/c1ccc(F)cc1)c1ccc(O)cc1
inactive: HCT-15 colon 73.5% | HT29 colon 93.2% | SNB-75 CNS 95.3% | SNB-19 CNS 91.4% | U251 CNS 66.7% | PC-3 prostate 95.4% | SK-MEL-5 melanoma 94% | UACC-62 melanoma 88% | LOX IMVI melanoma 63.3% | SK-MEL-28 melanoma 109% | SK-MEL-2 melanoma 115% | EKVX NSCLC 104% | SN12C renal 91.9% | UO-31 renal 91.9% | TK-10 renal 106% | ACHN renal 102% | CAKI-1 renal 87% | A498 renal 101% | CCRF-CEM leukemia 77.6% | MOLT-4 leukemia 92.5%

CCc1cccc2c3c(sc12)C(c1ccc(Cl)cc1)C(C#N)=C(/N=C/c1ccc(Cl)cc1)O3 (stereo not given)
inactive: HCT-15 colon 25% | SNB-19 CNS 20.1% | U251 CNS 20.5% | PC-3 prostate 16.5% | SK-MEL-5 melanoma 14.5% | UACC-62 melanoma 10.7% | LOX IMVI melanoma 26.5% | SK-MEL-28 melanoma 56.7% | SK-MEL-2 melanoma 31% | EKVX NSCLC 45.8% | SN12C renal 33.9% | UO-31 renal 39.9% | TK-10 renal 56.4% | ACHN renal 41.7% | CAKI-1 renal 37.5% | CCRF-CEM leukemia 13% | MOLT-4 leukemia 30.2%
active: HT29 colon 7.88% | SNB-75 CNS -13.9% | A498 renal -4.9%

CCCCCc1ccc(S(=O)(=O)Nc2cccc(-c3csc(NC(=O)CN4CCN(C)CC4)n3)c2)cc1
active: LOX IMVI melanoma -58%
inactive: HCT-15 colon 11.7% | HT29 colon 25.5% | SNB-75 CNS 89.5% | SNB-19 CNS 85% | U251 CNS 49.7% | PC-3 prostate 67.1% | SK-MEL-5 melanoma 50.8% | UACC-62 melanoma 92.2% | SK-MEL-28 melanoma 89.4% | SK-MEL-2 melanoma 100% | EKVX NSCLC 89.2% | SN12C renal 90.6% | UO-31 renal 75% | TK-10 renal 115% | ACHN renal 91.8% | CAKI-1 renal 78.5% | A498 renal 82.9% | CCRF-CEM leukemia 27.2% | MOLT-4 leukemia 20.8%

COCCNc1ccc2ncc(C#Cc3cncc(C(=O)Nc4ccc(CN5CCN(C)CC5)c(C(F)(F)F)c4)c3)n2n1
active: HCT-15 colon -22.7% | HT29 colon -22.6% | SNB-75 CNS -71.5% | SNB-19 CNS -12% | U251 CNS -38.2% | PC-3 prostate -25.3% | SK-MEL-5 melanoma -93.7% | UACC-62 melanoma -62.4% | LOX IMVI melanoma -87.8% | SK-MEL-28 melanoma -22.9% | SK-MEL-2 melanoma -90.5% | EKVX NSCLC -23.2% | SN12C renal -6.14% | UO-31 renal -40% | TK-10 renal -43.3% | ACHN renal 1.57% | CAKI-1 renal -40.3% | A498 renal -98% | MOLT-4 leukemia 5.84%
inactive: CCRF-CEM leukemia 11.2%

C=C(C)[C@@H]1CC[C@]2(COC)CC[C@]3(C)[C@H](CC[C@@H]4[C@@]5(C)CCCNC(C)(C)[C@@H]5CC[C@]43C)[C@@H]12
inactive: HT29 colon 13.7% | SNB-75 CNS 76.3% | SNB-19 CNS 66.5% | U251 CNS 22.2% | PC-3 prostate 39.5% | SK-MEL-5 melanoma 48.1% | UACC-62 melanoma 75.2% | SK-MEL-2 melanoma 84.6% | EKVX NSCLC 53.9% | SN12C renal 73.6% | UO-31 renal 60.8% | TK-10 renal 79.6% | ACHN renal 67% | CAKI-1 renal 19% | A498 renal 62.3%
active: HCT-15 colon 2.81% | LOX IMVI melanoma -90.8% | SK-MEL-28 melanoma -61.2% | CCRF-CEM leukemia -10.1% | MOLT-4 leukemia -32.3%

CCCCCc1ccc(S(=O)(=O)Nc2cc(-c3csc(NC(=O)CN4CCN(C)CC4)n3)ccc2N2CCN(C)CC2)cc1
active: HCT-15 colon -68.4% | HT29 colon -25.3% | SNB-19 CNS 5.25% | U251 CNS -32.9% | SK-MEL-5 melanoma -89.9% | UACC-62 melanoma -78.4% | LOX IMVI melanoma -82.9% | SK-MEL-28 melanoma -87.3% | SN12C renal -21.6% | UO-31 renal -94.2% | ACHN renal 0.622% | CAKI-1 renal -19.8% | CCRF-CEM leukemia 0.815% | MOLT-4 leukemia -18.4%
inactive: SNB-75 CNS 94.7% | PC-3 prostate 29.6% | SK-MEL-2 melanoma 37.8% | EKVX NSCLC 55.8% | TK-10 renal 134% | A498 renal 73.1%
